Screening data (PubChem BioAssay)
The list is not random: actives were taken first. Their share in the collection is about 4.7%.
TRHR enhancer – qHTS for Small Molecule Agonists and Allosteric Enhancers of Human TRH Receptor: Primary Screen for Enhancers; TRHR cells, fluo-8 calcium fluorescence, EC20 TRH enhancement; AID 493056, 2011; Thyrotropin-releasing hormone receptor (Homo sapiens), P34981; 360,000 compounds, 0.66% hits; enhancement, % at 2 µM; in the data active = enhancement above about 30%
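TRHR-expressing cells loaded with fluo-8 calcium dye were read kinetically (ex 480/em 530) during compound addition, then stimulated with an EC20 of TRH (10 nM final). Enhancement of the Gq-mediated intracellular calcium response was scored.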
D1 ag – Allosteric Agonists of the Human D1 Dopamine Receptor: qHTS | activation, % at 2 µM | HEK293 T-REx D1 cells, calcium flux, agonist mode | 360,000 compounds, 1% hits
Target sequence (P21728 whole entry, looked up): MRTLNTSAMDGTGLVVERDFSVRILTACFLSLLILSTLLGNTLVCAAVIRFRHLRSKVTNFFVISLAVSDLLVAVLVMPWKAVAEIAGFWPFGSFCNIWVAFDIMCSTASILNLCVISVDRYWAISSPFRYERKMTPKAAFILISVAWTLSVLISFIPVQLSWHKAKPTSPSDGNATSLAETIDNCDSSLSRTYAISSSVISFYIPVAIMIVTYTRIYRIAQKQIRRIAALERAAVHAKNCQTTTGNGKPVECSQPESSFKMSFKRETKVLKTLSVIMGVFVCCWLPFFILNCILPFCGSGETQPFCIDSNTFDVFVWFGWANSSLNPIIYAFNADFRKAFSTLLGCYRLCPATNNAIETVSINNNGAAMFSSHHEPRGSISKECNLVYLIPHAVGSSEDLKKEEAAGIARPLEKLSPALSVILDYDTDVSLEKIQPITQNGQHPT
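Inducible HEK293 T-REx D1 cells, force-coupled to calcium signalling, were plated at 4000 cells/well with tetracycline and held overnight at 30 C. After no-wash calcium dye loading, compound-evoked calcium rise over 180 s flagged agonists.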
TRHR ag – qHTS for Small Molecule Agonists and Allosteric Enhancers of Human TRH Receptor: Primary Screen for Agonists; TRHR cells, calcium flux fluo-8, FDSS agonist mode; activation, % at 2 µM; 360,000 compounds, 0.18% hits
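In this calcium-flux screen, cells bearing human TRHR are dye-loaded with fluo-8, baselined for 10 cycles, then exposed to library compounds; positive kinetic calcium responses during the agonist phase mark hits, with TRH as control.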
D1 antagonist – Antagonist of Human D 1 Dopamine Receptor: qHTS | HEK293 TREx D1 cells, calcium flux, dopamine EC80; hits give low values | activity change, negative = inhibition, % at 10 µM | 360,000 compounds, 3.2% hits | AID 504652, 2011; in the data active = activity change below about -30%
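Antagonism measured as reduced calcium response to an EC80 dopamine addition following 180 s compound pre-read; cells were inducible HEK293 Trex D1 plated overnight at 30 C, read kinetically at 1 cycle/sec.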
D1 potentiator – Potentiators of Human D1 Dopamine Receptor: qHTS; D(1A) dopamine receptor (Homo sapiens), P21728; HEK293 TREx D1 cells, calcium flux, dopamine EC20 potentiation; potentiation, % at 10 µM; 360,000 compounds, 0.036% hits; in the data active = potentiation above about 30%
Hits are given with their value. Cut-off read from the data, not from the text of the source, unless noted: active = activation above about 30%; inactive = the rest.

Results for Cc1ccc(S(=O)(=O)Nc2cccc(-c3ccc(N4CCCCC4)nn3)c2)s1 ?
TRHR enhancer: inactive; D1 ag: inactive; TRHR ag: inactive; D1 antagonist: -80; D1 potentiator: inactive

What do the screens show for `CCCOc1ccccc1N/C(=N/c1nc(C)cc(C)n1)NC(=O)COc1ccc(OC)cc1`?
TRHR enhancer: inactive; D1 ag: inactive; TRHR ag: inactive; D1 antagonist: inactive; D1 potentiator: inactive

How did CC(OC(=O)c1ccccc1O)C(=O)Nc1ccc(Cl)cn1 (stereo not given) do in these assays?
TRHR enhancer: inactive; D1 ag: inactive; TRHR ag: inactive; D1 antagonist: inactive; D1 potentiator: inactive

How did CCCOc1ccc(-c2nc3ccc(Br)cc3c(=O)o2)cc1 do in these assays?
TRHR enhancer: inactive; D1 ag: inactive; TRHR ag: inactive; D1 antagonist: inactive; D1 potentiator: inactive

Results for CCN(c1cccc(C)c1)S(=O)(=O)c1ccc2[nH]cc(C(=O)NCCCOC)c(=O)c2c1 ?
TRHR enhancer: inactive; D1 ag: inactive; TRHR ag: inactive; D1 antagonist: inactive; D1 potentiator: inactive

What do the screens show for `Cc1cc2c(s1)c1cnn(Cc3ccccc3Br)c(=O)c1n2C`?
TRHR enhancer: inactive; D1 ag: inactive; TRHR ag: inactive; D1 antagonist: inactive; D1 potentiator: inactive

How did CCOC(=O)/C(C#N)=C/c1cn(CCOc2ccccc2)c2ccccc12 do in these assays?
TRHR enhancer: inactive; D1 ag: inactive; TRHR ag: inactive; D1 antagonist: inactive; D1 potentiator: inactive

Results for CC(=O)n1cc(/C=N/NC(=O)c2ccccc2O)c2ccccc21 ?
TRHR enhancer: inactive; D1 ag: inactive; TRHR ag: inactive; D1 antagonist: inactive; D1 potentiator: inactive

How did CC(Oc1ccc(C#N)cc1)C(=O)Nc1ccc(-n2cnnn2)cc1 (stereo not given) do in these assays?
TRHR enhancer: inactive; D1 ag: 55; TRHR ag: inactive; D1 antagonist: inactive; D1 potentiator: inactive

What do the screens show for `O=C(Cn1c(=O)n(Cc2ccc3c(c2)OCO3)c(=O)c2oc3ccccc3c21)Nc1ccccc1`?
TRHR enhancer: inactive; D1 ag: inactive; TRHR ag: inactive; D1 antagonist: inactive; D1 potentiator: inactive

What do the screens show for `CC1=C(C)CC(C(=O)NCCc2ccc(F)cc2)C(C(=O)O)C1` (stereo not given)?
TRHR enhancer: inactive; D1 ag: inactive; TRHR ag: inactive; D1 antagonist: inactive; D1 potentiator: inactive

What do the screens show for `COc1cc(CNCc2ccc(OC)cc2OC)cc(OC)c1`?
TRHR enhancer: inactive; D1 ag: inactive; TRHR ag: inactive; D1 antagonist: inactive; D1 potentiator: inactive

What do the screens show for `Oc1ccccc1-c1cc(C(F)(F)C(F)F)[nH]n1`?
TRHR enhancer: inactive; D1 ag: inactive; TRHR ag: inactive; D1 antagonist: inactive; D1 potentiator: inactive

Results for O=C(O)CC(C(=O)Nc1ccc(Cl)cc1Cl)C1CCCO1 (stereo not given) ?
TRHR enhancer: inactive; D1 ag: inactive; TRHR ag: inactive; D1 antagonist: -63; D1 potentiator: inactive

How did Cc1ccc(COCCN2CCN(S(=O)(=O)c3ccccc3)CCC2=O)cc1 do in these assays?
TRHR enhancer: inactive; D1 ag: inactive; TRHR ag: inactive; D1 antagonist: -41; D1 potentiator: inactive

How did O=C(NN1C(=O)C2C3C=CC(O3)C2C1=O)c1cccc(O)c1 (stereo not given) do in these assays?
TRHR enhancer: inactive; D1 ag: inactive; TRHR ag: inactive; D1 antagonist: -80; D1 potentiator: inactive

Results for Fc1ccccc1Nc1nc2ccccc2o1 ?
TRHR enhancer: inactive; D1 ag: inactive; TRHR ag: inactive; D1 antagonist: inactive; D1 potentiator: inactive

How did COc1cccc(N2C(=O)Nc3ccc(Br)cc3C2(O)C(=O)NCCCN(C)C)c1 (stereo not given) do in these assays?
TRHR enhancer: inactive; D1 ag: inactive; TRHR ag: inactive; D1 antagonist: inactive; D1 potentiator: inactive

How did Cc1cc(NC(=O)CN2C(=O)NC(C)(c3ccc(OC(F)F)cc3)C2=O)no1 (stereo not given) do in these assays?
TRHR enhancer: inactive; D1 ag: 33.1; TRHR ag: inactive; D1 antagonist: inactive; D1 potentiator: inactive

Results for O=C(Nc1ccn(Cc2ccccc2F)n1)c1ccc(COc2ccc(Br)cc2)cc1 ?
TRHR enhancer: inactive; D1 ag: 52; TRHR ag: inactive; D1 antagonist: -54; D1 potentiator: inactive

What do the screens show for `NCC12CC3CC(C1)CC(c1ccc(Cl)cc1)(C3)C2`?
TRHR enhancer: inactive; D1 ag: 38; TRHR ag: inactive; D1 antagonist: inactive; D1 potentiator: inactive

How did O=C(C[n+]1cccc(CNC(=O)c2ccc(OC(F)F)cc2)c1)Nc1ccccc1Cl do in these assays?
TRHR enhancer: inactive; D1 ag: inactive; TRHR ag: inactive; D1 antagonist: -31.7; D1 potentiator: inactive

What do the screens show for `COc1ccc(NC(=S)N(CCO)Cc2ccccc2)cc1`?
TRHR enhancer: inactive; D1 ag: inactive; TRHR ag: inactive; D1 antagonist: inactive; D1 potentiator: inactive

How did Cc1cc(N2CCN(C)CC2)nc2ccc(NC(=O)c3ccc(C(C)(C)C)cc3)cc12 do in these assays?
TRHR enhancer: inactive; D1 ag: inactive; TRHR ag: inactive; D1 antagonist: -75; D1 potentiator: inactive

How did CN1CCc2c(sc3c2C(=O)NC(c2cccs2)N3)C1 (stereo not given) do in these assays?
TRHR enhancer: inactive; D1 ag: inactive; TRHR ag: inactive; D1 antagonist: -48; D1 potentiator: inactive

How did Cc1cc(Cl)c(OCCCNCc2ccccc2)c(Br)c1 do in these assays?
TRHR enhancer: inactive; D1 ag: 31.8; TRHR ag: inactive; D1 antagonist: inactive; D1 potentiator: inactive

How did COc1ccc2c(c1)c(=O)c(S(=O)(=O)c1ccc(F)cc1)cn2Cc1ccccc1Cl do in these assays?
TRHR enhancer: inactive; D1 ag: inactive; TRHR ag: inactive; D1 antagonist: inactive; D1 potentiator: inactive

How did CCC(C)(C)c1ccc(OCCCC[n+]2ccc(C)cc2)c(C(C)(C)CC)c1 do in these assays?
TRHR enhancer: inactive; D1 ag: 127; TRHR ag: inactive; D1 antagonist: inactive; D1 potentiator: inactive

How did CSc1cccc(CN2CCC(CCC(=O)NC3CC3)CC2)c1 do in these assays?
TRHR enhancer: inactive; D1 ag: inactive; TRHR ag: inactive; D1 antagonist: -49; D1 potentiator: inactive

What do the screens show for `CCOC(=O)C(=O)Nc1ccc(F)cc1`?
TRHR enhancer: inactive; D1 ag: inactive; TRHR ag: inactive; D1 antagonist: inactive; D1 potentiator: inactive
